For experiment [1], the target named is Albumin (Bos taurus) (UniProt P02769). Kind of experiment: compounds binding labelled BSA control protein – biochemical, small-molecule microarray, Alexa647 label, 635/667 nm fluorescence, artefact control for SMM control protein annotation, profiling panel (AID 1118).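 Note: score merges 667 nm emission intensity and signal-to-noise per printed compound spot.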 The following applies: BSA-A647 binding, fluorescence 635 nm, higher = more signal.
Experiment [2] is described as follows: probe aXIP binding to arrayed compounds – biochemical, NeuroSMM set, 635/667 nm fluorescence, primary screen (AID 1119).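 Note: probe is the protein aXip251-270 applied at 1 µg/mL to compound-printed slides; binding of probe to printed compounds measured as 667 nm fluorescence plus signal to noise.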 The following applies: small-molecule microarray, higher = more signal, called active from +8 up or from −8 down.
Experiment [3] is described as follows: probe aNOTCH3 binding on compound microarray – biochemical, small-molecule microarray, 635/667 nm fluorescence, primary screen (AID 1120).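 Note: probe is a biotin-tagged antibody raised against NOTCH3 rather than NOTCH3 protein; score merges spot fluorescence near 667 nm with spot signal to noise.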 The following applies: higher = more signal.
Experiment [4] can be described thus: probe aNOTCH2 binding on compound microarray – biochemical, small-molecule microarray, 635/667 nm fluorescence, primary screen (AID 1121).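 Note: score merges feature fluorescence read at 667 nm with its signal to noise.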 The following applies: higher = more signal.
The target of experiment [5] is Carbonic anhydrase 2 (Homo sapiens) (UniProt P00918). As to the kind of experiment: compounds binding carbonic anhydrase 2 – biochemical, small-molecule microarray, Alexa647-labelled CAII, profiling panel (AID 1122). The following applies: CAII-A647 binding fluorescence, higher = more signal.
A short description of experiment [6]: COS7 lysate on small-molecule microarray, probe aHis, 635 nm (AID 1123).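 Note: z-score combines 667nm fluorescence intensity with signal-to-noise per printed compound spot.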 The following applies: COS7 cell lysate, fluorescence, higher = more signal.
Experiment [7] can be described thus: probe aLAP1 signal on lysate-treated microarray – cell lysate, small-molecule microarray, COS7 lysate, primary screen (AID 1124).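 Note: lysate comes from COS7 cells expressing LAP1 and is applied at 0.3 µg/mL; score merges spot fluorescence near 667 nm with signal-to-noise over triplicate slides.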 The following applies: probe aLAP1, fluorescence, higher = more signal.
Experiment [8] has as its system Sam68 (KHDRBS1). As to the kind of experiment: compounds binding KHDRBS1 protein – biochemical, small-molecule microarray, 635 nm fluorescence, primary screen (AID 1125).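 Note: score merges 667 nm channel intensity with signal to noise over triplicate slides.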 The following applies: higher = more signal.
Experiment [9] has as its system Chordin-like protein 2 (CHRDL2). As to the kind of experiment: compounds binding chordin-like 2 – biochemical, small-molecule microarray, 635 nm fluorescence, primary screen (AID 1126).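 Note: printed compound slides probed with Chrdl2 protein at 4 µg/mL for 1 h at 4 C; score merges 667 nm emission intensity with signal to noise over three replicate slides.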 The following applies: fluorescence 635 nm, higher = more signal.
The target of experiment [10] is Concanavalin-A (Canavalia ensiformis) (UniProt P02866). Kind of experiment: compounds binding concanavalin A lectin – biochemical, small-molecule microarray, Alexa647 label, 635 nm, artefact control for SMM control protein annotation, primary screen (AID 1127).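 Note: z combines 667 nm emission intensity with signal-to-noise across three replicate slides.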 The following applies: ConA-A647 binding fluorescence, higher = more signal.
Experiment [11] can be described thus: compounds binding Alexa647 anti-His antibody – biochemical, small-molecule microarray, 635 nm fluorescence, artefact control for SMM control protein annotation, primary screen (AID 1128).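 Note: score merges feature fluorescence with signal-to-noise for each printed compound spot.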 The following applies: higher = more signal.
For experiment [12], the system named is Human papillomavirus type 1a E7 protein (residues 1-88). Kind of experiment: HPV1a E7 small-molecule binders, primary screen, biochemical, small-molecule microarray, residues 1-88, 635 nm (AID 1129). The following applies: small-molecule microarray binding, fluorescence 635 nm; higher = more signal.
Experiment [13] concerns the target Focal adhesion kinase 1 (Homo sapiens) (UniProt Q05397). As to the kind of experiment: PTK2 protein binding on printed compound slides – biochemical, small-molecule microarray, 635/667 nm fluorescence, BSA, DTT, primary screen (AID 1130).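 Note: composite of spot emission at 667 nm and signal to noise over triplicate slides.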 The following applies: 635 nm fluorescence, higher = more signal.
The subject of experiment [14] is Fibrinogen (Alexa647-labelled). As to the kind of experiment: Alexa647-fibrinogen binding to printed small molecules – biochemical, small-molecule microarray, 635/667 nm fluorescence, artefact control for SMM control-protein annotation, profiling panel (AID 1131).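 Note: z-score merges 667 nm fluorescence with per-spot signal-to-noise over triplicate slides.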 The following applies: fibrinogen-A647 binding fluorescence, higher = more signal.
Experiment [15] addresses Follistatin (Homo sapiens) (UniProt P19883). Kind of experiment: FST protein binding to printed compounds – biochemical, small-molecule microarray, 635/667 nm fluorescence, primary screen (AID 1132). The following applies: 635 nm fluorescence, higher = more signal.
Experiment [16] concerns the target Fibroblast growth factor 2 (Homo sapiens) (UniProt P09038). As to the kind of experiment: basic fibroblast growth factor binding to printed compounds – biochemical, small-molecule microarray, 635/667 nm fluorescence, primary screen (AID 1133). The following applies: FGF2, fluorescence 635/667, higher = more signal.
Experiment [17] is described as follows: JC-1 mitochondrial potential readout, lung cancer cells – cell-based, A549, JC-1 fluorescence, basal, 24 h, 100 nL, profiling panel (AID 1138).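 Note: A549 lung adenocarcinoma cells under basal conditions with no added stimulus; test concentration not given here.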 The following applies: higher = more signal.
The subject of experiment [18] is Lefty1. Kind of experiment: Lefty1 protein binding to printed compounds – biochemical, small-molecule microarray, 635/667 nm fluorescence, primary screen (AID 1139). The following applies: fluorescence 635/667, higher = more signal.
Experiment [19] deals with wheat germ agglutinin (Triticum aestivum), Alexa647-labelled. Kind of experiment: Alexa647-WGA lectin binding to printed small molecules – biochemical, small-molecule microarray, 635/667 nm fluorescence, artefact control for SMM control-protein annotation, profiling panel (AID 1140).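 Note: score merges 667 nm feature emission with signal to noise over triplicate slides.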 The following applies: WGA-A647 binding, 635 nm fluorescence, higher = more signal.
The target in experiment [20] is Luciferin 4-monooxygenase (Photinus pyralis) (UniProt P08659). Kind of experiment: inhibition of purified Photinus pyralis luciferase – biochemical, luminescence, purified enzyme, 2006 set, primary screen (AID 1141).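 Note: cell-free assay with purified firefly luciferase at 100 ng per well in PBS; test concentration not given here.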 The following applies: purified firefly luciferase, SteadyGlo luminescence, 30 min; higher = more signal, called active from +8 up or from −8 down.

Molecules are shown by their SMILES. Calls of active or inactive are those of the source.

Luciferin 4-monooxygenase (Photinus pyralis), sequence (P08659 whole entry, looked up): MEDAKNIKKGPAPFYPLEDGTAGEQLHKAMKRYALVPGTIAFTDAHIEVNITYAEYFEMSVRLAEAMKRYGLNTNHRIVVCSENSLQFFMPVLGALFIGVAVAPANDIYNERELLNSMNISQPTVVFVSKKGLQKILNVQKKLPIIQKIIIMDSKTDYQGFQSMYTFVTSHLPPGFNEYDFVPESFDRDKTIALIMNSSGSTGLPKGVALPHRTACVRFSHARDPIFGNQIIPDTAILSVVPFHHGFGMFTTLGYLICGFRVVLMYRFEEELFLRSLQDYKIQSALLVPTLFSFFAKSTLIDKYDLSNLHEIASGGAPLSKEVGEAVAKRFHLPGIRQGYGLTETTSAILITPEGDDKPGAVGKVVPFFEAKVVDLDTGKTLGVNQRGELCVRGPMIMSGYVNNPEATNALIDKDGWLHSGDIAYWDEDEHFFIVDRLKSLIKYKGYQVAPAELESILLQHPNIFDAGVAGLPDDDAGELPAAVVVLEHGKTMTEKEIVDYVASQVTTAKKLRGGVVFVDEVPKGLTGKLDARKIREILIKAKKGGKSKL
Concanavalin-A (Canavalia ensiformis), sequence (P02866 whole entry, looked up): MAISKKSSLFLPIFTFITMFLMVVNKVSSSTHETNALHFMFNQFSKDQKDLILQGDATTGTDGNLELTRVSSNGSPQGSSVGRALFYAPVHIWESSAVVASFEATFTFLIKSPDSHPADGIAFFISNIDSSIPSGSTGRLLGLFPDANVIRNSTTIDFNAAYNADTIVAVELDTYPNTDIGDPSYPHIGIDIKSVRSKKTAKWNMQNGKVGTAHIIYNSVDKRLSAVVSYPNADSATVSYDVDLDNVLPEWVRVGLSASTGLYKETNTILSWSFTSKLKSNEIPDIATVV
Fibroblast growth factor 2 (Homo sapiens), sequence (P09038 whole entry, looked up): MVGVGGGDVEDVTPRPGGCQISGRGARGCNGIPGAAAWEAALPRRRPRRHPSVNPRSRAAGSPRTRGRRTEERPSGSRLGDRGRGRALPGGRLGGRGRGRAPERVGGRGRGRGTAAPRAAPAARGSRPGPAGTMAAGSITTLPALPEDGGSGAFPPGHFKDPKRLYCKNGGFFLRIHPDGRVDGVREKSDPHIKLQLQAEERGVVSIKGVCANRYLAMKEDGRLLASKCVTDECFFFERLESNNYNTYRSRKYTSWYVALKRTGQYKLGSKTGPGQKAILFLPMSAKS
Follistatin (Homo sapiens), sequence (P19883 whole entry, looked up): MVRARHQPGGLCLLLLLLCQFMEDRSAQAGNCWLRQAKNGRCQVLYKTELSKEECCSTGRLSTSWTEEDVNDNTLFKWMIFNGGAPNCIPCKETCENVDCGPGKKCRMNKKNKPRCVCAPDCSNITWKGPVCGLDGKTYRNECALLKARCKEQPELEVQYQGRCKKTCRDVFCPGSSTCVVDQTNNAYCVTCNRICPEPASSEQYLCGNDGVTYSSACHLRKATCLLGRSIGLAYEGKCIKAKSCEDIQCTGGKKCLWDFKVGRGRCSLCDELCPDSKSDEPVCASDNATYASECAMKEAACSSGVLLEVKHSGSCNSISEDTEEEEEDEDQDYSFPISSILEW
Albumin (Bos taurus), sequence (P02769 whole entry, looked up): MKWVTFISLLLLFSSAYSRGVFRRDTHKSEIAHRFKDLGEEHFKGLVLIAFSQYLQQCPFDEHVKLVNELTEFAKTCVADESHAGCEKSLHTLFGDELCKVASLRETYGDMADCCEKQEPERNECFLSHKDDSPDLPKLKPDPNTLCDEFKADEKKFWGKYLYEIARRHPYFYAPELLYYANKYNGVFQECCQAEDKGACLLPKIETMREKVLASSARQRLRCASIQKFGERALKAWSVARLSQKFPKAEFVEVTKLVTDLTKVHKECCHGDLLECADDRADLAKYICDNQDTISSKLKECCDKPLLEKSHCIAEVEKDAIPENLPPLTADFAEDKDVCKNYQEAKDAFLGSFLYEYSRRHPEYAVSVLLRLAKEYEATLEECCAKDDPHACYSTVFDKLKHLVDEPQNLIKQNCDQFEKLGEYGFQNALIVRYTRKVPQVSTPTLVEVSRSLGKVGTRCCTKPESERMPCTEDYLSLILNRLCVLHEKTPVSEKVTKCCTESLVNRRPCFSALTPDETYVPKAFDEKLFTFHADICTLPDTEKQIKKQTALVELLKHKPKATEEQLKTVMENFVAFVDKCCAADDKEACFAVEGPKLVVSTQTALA
Focal adhesion kinase 1 (Homo sapiens), sequence (Q05397 whole entry, looked up): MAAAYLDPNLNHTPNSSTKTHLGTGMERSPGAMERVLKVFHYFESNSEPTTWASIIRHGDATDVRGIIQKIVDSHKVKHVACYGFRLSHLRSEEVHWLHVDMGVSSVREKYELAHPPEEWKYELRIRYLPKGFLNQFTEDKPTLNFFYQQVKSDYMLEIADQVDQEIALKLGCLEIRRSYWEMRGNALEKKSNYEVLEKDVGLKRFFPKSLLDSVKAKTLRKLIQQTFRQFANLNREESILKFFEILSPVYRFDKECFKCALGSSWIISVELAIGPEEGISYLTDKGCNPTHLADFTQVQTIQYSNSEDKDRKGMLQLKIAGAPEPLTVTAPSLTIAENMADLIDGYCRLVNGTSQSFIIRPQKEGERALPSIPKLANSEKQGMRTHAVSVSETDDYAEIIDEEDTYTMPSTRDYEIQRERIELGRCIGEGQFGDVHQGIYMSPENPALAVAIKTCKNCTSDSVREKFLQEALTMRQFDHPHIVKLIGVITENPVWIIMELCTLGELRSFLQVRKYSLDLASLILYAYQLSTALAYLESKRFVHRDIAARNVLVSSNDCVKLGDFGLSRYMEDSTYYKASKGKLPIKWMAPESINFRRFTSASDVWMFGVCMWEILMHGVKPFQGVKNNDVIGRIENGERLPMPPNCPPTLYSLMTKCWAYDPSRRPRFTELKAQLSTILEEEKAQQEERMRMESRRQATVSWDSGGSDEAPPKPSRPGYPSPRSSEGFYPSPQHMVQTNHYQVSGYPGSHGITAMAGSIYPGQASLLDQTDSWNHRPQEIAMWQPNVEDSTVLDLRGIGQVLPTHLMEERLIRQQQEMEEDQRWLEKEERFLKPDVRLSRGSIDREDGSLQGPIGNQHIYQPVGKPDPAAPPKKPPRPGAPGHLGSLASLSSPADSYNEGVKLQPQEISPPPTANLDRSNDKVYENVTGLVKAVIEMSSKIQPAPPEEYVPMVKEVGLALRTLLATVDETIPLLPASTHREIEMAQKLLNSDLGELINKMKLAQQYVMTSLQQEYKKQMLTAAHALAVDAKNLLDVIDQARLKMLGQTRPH

Turning to `COCCOC(=O)N1C(=O)[C@@]2(c3cc(C#CCC(C(=O)OC)C(=O)OC)ccc31)[C@H](C(N)=O)[C@H]1C(=O)O[C@H](c3ccccc3)[C@H](c3ccccc3)N1[C@@H]2c1ccc(O)cc1`, the composite z-score in experiment [1] is 0.751; in [3], 0.104; in experiment [4] it was -0.0282; in experiment [5], 0.407; in [6], 1.97; in [7], 0.134. In addition, the composite z-score in experiment [8] is 1.3; in [9] it was 0.778; in [10] it was 0.951; in experiment [11], 2.22; in experiment [12] it was 1.23; in [13] it was 0.601. Further, the composite z-score turned out to be 0.92 in [14]; 1.33 in [15]; 0.468 in experiment [16]; 1 in experiment [18]; 1.06 in [19]. In addition, the composite Z-score in experiment [2] was -0.642 (inactive). The z-score was -2.31 in experiment [17] and -0.878 (inactive) in experiment [20].

With `[N-]=[N+]=Nc1ccccc1C[C@@]1(C(=O)NCc2ccccc2)N=C(c2ccc(OCCCO)cc2)O[C@@H]1c1ccccc1N=[N+]=[N-]`, the composite z-score in experiment [1] was 0.913; in experiment [3] it was 0.467; in experiment [4], -0.0211; in [5], 0.398; in experiment [6], 1.99; in [7], -0.136. In addition, the composite z-score was 1.14 in experiment [8]; -0.656 in experiment [9]; 1.12 in experiment [10]; 1.27 in experiment [11]; 1.17 in experiment [12]; 0.268 in [13]. Moreover, the composite z-score in [14] was 0.664; in [15] it was 1.32; in experiment [16] it was 0.32; in experiment [18] it was -0.0327; in experiment [19], 1.03. For the same compound, in experiment [2], the composite Z-score was 0.605 (inactive). Also, the figures for the z-score in [17] and in experiment [20] were 0.197 and -2.56 (inactive), respectively.

With `C=CCN1C(=O)[C@]2(O[C@H](CCn3cc([C@H](O)c4ccccc4)nn3)[C@@H]([Si](C)(C)c3ccc(OC)cc3)[C@@H]2C)c2cc(NC(=O)c3ccc(OC)cc3)ccc21`, the composite z-score is 0.55 in experiment [1]; -0.0362 in [3]; -0.135 in [4]; 0.015 in [5]; 1.02 in experiment [6]; -0.182 in experiment [7]. The composite z-score in experiment [8] is 0.867; in [9] it was 0.334; in experiment [10], 0.543; in experiment [11], 0.66; in [12], 0.499; in experiment [13], 0.748. In addition, the composite z-score in experiment [14] was found to be 0.0903; in [15] it was 1.23; in experiment [16], 0.307; in experiment [18], 0.794; in [19], 0.422. Moreover, in [2], the composite Z-score was 0.24 (inactive). Besides, the z-score in experiment [17] is 0.997; in experiment [20], -1.16 (inactive).

Turning to `O=C1C[C@@](C(=O)NCc2ccccc2)(c2ccc([N+](=O)[O-])cc2)[C@@H](c2ccc(CO)cc2)N1C1CCCCC1`, the composite z-score is -0.77 in experiment [1]; 0.14 in [3]; 0.0847 in experiment [4]; 0.317 in experiment [5]; 2.89 in [6]; 1.76 in [7]. For the same compound, the composite z-score in experiment [8] was 1.03; in experiment [9], 0.575; in experiment [10], 1.07; in [11] it was 1.25; in experiment [12] it was 1.15; in [13] it was 1.02. Moreover, the composite z-score stood at 0.955 in experiment [14]; 1.12 in experiment [15]; 1.05 in experiment [16]; 0.294 in experiment [18]; 0.706 in experiment [19]. Further, in experiment [2], the composite Z-score is 1.06 (inactive). Also, the z-score in experiment [17] is 0.966; in experiment [20], -0.238 (inactive).

Take `COc1cc(CO)cc(I)c1O[C@H]1C=C(C(=O)NCCO)C[C@@H](NC2CCCCCC2)[C@@H]1O`: the composite z-score in experiment [1] is 0.441; in experiment [3], 0.106; in experiment [4] it was -0.161; in [5] it was 0.579; in experiment [6] it was -0.103; in [7] it was 0.993. The composite z-score in [8] is 1.33; in experiment [9], 0.714; in [10], 0.747; in experiment [11], 0.34; in [12], 1.14; in [13] it was -0.433. The composite z-score is 0.794 in [14]; 0.931 in experiment [15]; 1.01 in [16]; 1.37 in experiment [18]; 0.246 in [19]. For the same compound, the composite Z-score in [2] was -0.228 (inactive). Moreover, the z-score in experiment [17] was 1.88; in [20], 4.69 (inactive).

As to `CCOC(=O)C1=C[C@@H](C(C)(C)C)N(S(=O)(=O)c2ccc(C)cc2)[C@H]1c1ccc(C#N)cc1`, the composite z-score in experiment [1] turned out to be 0.684; in [3] it was 0.0935; in experiment [4], 0.0655; in experiment [5], 0.632; in [6], 2.72; in experiment [7], 0.969. In addition, the composite z-score in experiment [8] amounted to 1.31; in experiment [9], 0.582; in experiment [10], 1.09; in experiment [11] it was 1.16; in experiment [12] it was 1.23; in [13], 0.637. The composite z-score in experiment [14] was 0.996; in experiment [15] it was 0.599; in [16] it was 0.0014; in experiment [18] it was 0.307; in experiment [19] it was 1.08. In experiment [2], the composite Z-score was -0.795 (inactive). Also, the z-score in experiment [17] is 1.53; in experiment [20], 1.82 (inactive).

Values taken from PubChem BioAssay.
